Source: PubChem (NMMLSC)
LAP4 TOR yeast = alters LAP4-GFP fluorescence in TOR pathway yeast screen; actives 0.34% (n = 320,000); GFP response vs DMSO, % at 10 µM; S. cerevisiae LAP4-GFP multiplex, flow cytometry GFP, 3 h; median GFP as percent of DMSO wells;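 active = GFP response vs DMSO above a set limit, about the screen mean plus 3 SD, cut at about 150% in these data; inconclusive = under 70 cell events counted for the yeast strain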
DSG3 Ab inh = blocks pemphigus antibody binding to human desmoglein-3. DSG3-coupled beads, scFv-anti-DSG3-GFP binding, flow cytometry; stronger effect = lower value. binding (percent of control), % at 10 µM. actives 0.48% (n = 310,000). AID 588358;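 active = binding more than 3 SD below its plate's average and above zero; inconclusive = below that plate limit but binding exactly zero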;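 note: hits lower antibody fragment binding to DSG3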
Target sequence (P32926 whole entry, looked up, the tested form may be a part): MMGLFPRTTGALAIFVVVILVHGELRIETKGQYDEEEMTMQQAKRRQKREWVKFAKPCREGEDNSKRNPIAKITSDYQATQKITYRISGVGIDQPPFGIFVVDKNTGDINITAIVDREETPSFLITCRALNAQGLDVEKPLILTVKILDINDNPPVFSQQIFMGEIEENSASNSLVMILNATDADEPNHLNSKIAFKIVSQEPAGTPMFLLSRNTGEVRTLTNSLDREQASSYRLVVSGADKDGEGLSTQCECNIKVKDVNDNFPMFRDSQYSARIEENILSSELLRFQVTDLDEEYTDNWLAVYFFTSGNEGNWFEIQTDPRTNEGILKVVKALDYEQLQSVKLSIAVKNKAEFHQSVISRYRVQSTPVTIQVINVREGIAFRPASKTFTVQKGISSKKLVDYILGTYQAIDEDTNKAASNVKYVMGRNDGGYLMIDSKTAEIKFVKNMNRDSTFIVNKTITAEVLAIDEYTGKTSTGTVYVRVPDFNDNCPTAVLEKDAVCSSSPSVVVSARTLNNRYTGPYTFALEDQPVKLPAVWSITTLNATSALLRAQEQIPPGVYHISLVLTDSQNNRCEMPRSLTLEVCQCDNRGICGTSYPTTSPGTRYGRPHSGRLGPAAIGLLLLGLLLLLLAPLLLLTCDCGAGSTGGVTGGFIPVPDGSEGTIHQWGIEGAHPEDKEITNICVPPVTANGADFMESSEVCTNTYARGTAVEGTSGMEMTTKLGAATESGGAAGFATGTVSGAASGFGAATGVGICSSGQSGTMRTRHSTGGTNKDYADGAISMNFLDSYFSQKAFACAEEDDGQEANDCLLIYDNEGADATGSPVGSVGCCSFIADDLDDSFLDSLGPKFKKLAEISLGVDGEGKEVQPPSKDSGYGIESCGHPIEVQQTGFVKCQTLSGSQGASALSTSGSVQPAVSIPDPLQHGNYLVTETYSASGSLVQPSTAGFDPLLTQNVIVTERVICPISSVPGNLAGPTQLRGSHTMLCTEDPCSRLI
CIT2 TOR yeast = yeast TOR pathway CIT2-GFP modulation. S. cerevisiae CIT2-GFP strain, flow cytometry, 3 h; 100 means same as DMSO wells. GFP response vs DMSO, % at 10 µM. actives 0.065% (n = 320,000). AID 2029;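 active = GFP response relative to DMSO above a set limit, near the screen mean plus 3 SD, cut at about 150% in these data; inconclusive = Fewer than 70 cells measured for a yeast strain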;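 note: ratio of well median GFP fluorescence to mean of DMSO wells on the plate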
AGP1 TOR yeast = yeast TOR pathway AGP1-GFP modulation | actives 0.02% (n = 320,000) | GFP response vs DMSO, % at 10 µM | S. cerevisiae AGP1-GFP multiplex flow cytometry, 3 h; GFP as percent of DMSO wells;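 active = GFP response relative to DMSO above a set limit, near screen average plus 3 SD, cut at about 150% in these data; inconclusive = fewer than 70 cells counted for the yeast strain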;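 note: median GFP channel fluorescence of the gated AGP1 strain per well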
RPL19A TOR yeast = yeast TOR pathway RPL19A-GFP modulation; S. cerevisiae RPL19A-GFP strain, flow cytometry, 3 h; stronger effect = lower value; percent response vs DMSO, % at 10 µM; actives 0.3% (n = 330,000); AID 2025;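 active = percent response vs DMSO below 50%; inconclusive = fewer than 70 events counted for the yeast strain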;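 note: median channel GFP fluorescence of the barcoded RPL19A-GFP strain; ratio of sample median GFP to plate DMSO average so 100% = DMSO; lower means less RPL19A-GFP as with rapamycin TOR inhibition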
MEP2-GFP yeast = yeast TOR pathway MEP2-GFP modulation; AID 2016; GFP response vs DMSO, % at 10 µM; actives 0.51% (n = 330,000); S. cerevisiae MEP2-GFP strain, flow cytometry GFP, 3 h; 100% = DMSO control level;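 active = GFP response versus DMSO above a set limit, roughly screen mean plus 3 SD, cut at about 180% in these data; inconclusive = fewer than 70 cells counted for a yeast strain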;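 note: median GFP fluorescence of the barcode-gated MEP2-GFP cells per well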
The depositor's hits bear a star; ? = inconclusive; . = not tested or not shown; [ ] = dose if it differs, or a comment. Hits are enriched below; roughly 1.2% of the tested compounds scored in any of these assays.

SMILES | LAP4 TOR yeast | DSG3 Ab inh | CIT2 TOR yeast | AGP1 TOR yeast | RPL19A TOR yeast | MEP2-GFP yeast
COCCN(CC(=O)Nc1cccc(C)c1)S(=O)(=O)c1ccc(S(=O)(=O)N2CCCC2)cc1 | 101 | -25* | 104 | 103 | 102 | 104
O=C1CSC(c2ccncc2)N1Cc1ccco1 (configuration not stated) | 100 | 80* | 98 | 108 | 100 | 107
Nc1ccccc1N=c1ssnc1Cl | . | 99 | . | . | . | .
O=C(Nc1cccnc1)c1c(O)c2cccc3c2n(c1=O)CC3 | 38 | 97 | ? | ? | 49*[may fluoresce violet] | 150
COCc1cc(C)n(CC(=O)OC)c(=O)c1C#N | 97 | 106 | 101 | 97 | 104 | 109
COc1ccc2nc(C)c(C(N)=O)cc2c1 | ? | 95 | 85 | ? | ? | ?
COc1ccc(-c2[nH]ncc2N=Nc2ccccc2)cc1 | 151* | 102 | 89 | 80 | 101 | 104
Cc1cc(-c2ccc(Cl)cc2)n2nc(N)nc2n1 | 99 | 75* | 97 | 104 | . | 101
Cc1ccccc1NC(=O)COC(=O)COc1ccc2ccc(=O)oc2c1 | . | 107 | . | . | . | .
COc1ccc(NC(=O)C2CC(c3ccc(Cl)cc3)=NO2)cc1OC (configuration not stated) | 97 | 90 | 100 | 99 | 99 | 101
Nc1c(C(=O)OCC(=O)Nc2cccc([N+](=O)[O-])c2)[nH]c(=O)[nH]c1=O | 96 | 84 | 104 | 102 | 103 | 112
CCCN(CCC)c1ccc(/C=C/c2ccc3cc(OCC)ccc3n2)cc1 | 96 | 119 | ? | 15 | 76 | 231*[may fluoresce violet]
CC(C)CC1C(=O)N(Cc2cn(Cc3ccco3)nn2)CCS(=O)(=O)N1Cc1ccc(-c2cccc(N(C)C)c2)cc1 (configuration not stated) | . | 102 | . | . | . | .
Nc1ccc(N)c(C(=O)O)c1 | 98 | 51* | 98 | 108 | 105 | 99
Cc1cc(-c2csc(N)n2)c(C)n1C | 105 | 73* | 108 | 106 | 100 | 103
Cc1nnc2ccc(-c3ccc(NS(=O)(=O)c4ccccc4)cc3)nn12 | . | 71* | . | . | . | .
Cc1ccc(SSc2cc(C)ccc2N)c(N)c1 | 131 | 65* | 101 | 88 | 99 | 82
CC1=CC(C)(C)n2c(O)c(N=N)c3cc(C)cc1c32 | 111 | 114 | 98 | 101 | 108 | 106
Cc1nn(Cc2ccccc2)c(Cl)c1/C=C/C(=O)OC(C)C(=O)N1CCCC1 (configuration not stated) | 95 | 103 | 89 | 89 | 89 | 82
Cc1cc(O)cc2c1C1CCC3(C)C(=O)CCC3C1C=C2 (configuration not stated) | . | 118 | . | . | . | .
COc1cc(OC)cc(C(=O)NCC(=O)OCC(=O)C(C)(C)C)c1 | 78 | 102 | ? | 17 | 73 | 484*[may fluoresce violet]
CC(C)c1ccc(N(CC(=O)NCc2ccco2)C(=O)CCC(=O)Nc2nccs2)cc1 | 88 | -39* | 97 | 96 | 99 | 101
O=C(O)c1cc(-n2nnnc2SCc2ccccc2F)ccc1Cl | 106 | 74* | 108 | 106 | 105 | 106
Cc1ccccc1OC1CCN(C(=O)C2CCC(=O)N(C3CCCC3)C2)CC1 (configuration not stated) | 156* | 101 | 100 | 105 | 88 | 99
CC1CCN(c2nc3c(N)ncnc3n2[C@@H]2O[C@H](CO)[C@@H](O)[C@H]2O)CC1 | 101 | 98 | 98 | 107 | 100 | 98
SMILES | LAP4 TOR yeast | DSG3 Ab inh | CIT2 TOR yeast | AGP1 TOR yeast | RPL19A TOR yeast | MEP2-GFP yeast
CC(C)CCN1CCC[C@]2(N[C@H](c3ccccc3)[C@@H]3C(=O)N(Cc4ccccc4)C(=O)[C@@H]32)C1=O | . | 110 | . | . | . | .
O=C(CSc1ccccc1)Nc1ccc(-c2nc3ccccc3[nH]2)cc1 | 98 | 111 | 95 | 100 | 106 | 104
O=c1[nH]c2c(=O)[nH]cnc2nc1-c1ccccc1 | . | . | . | . | 72 | 204*
COc1cc2c(cc1OC)C(C)N(C(=O)c1ccc(Cl)c(S(=O)(=O)N3CCCCC3)c1)CC2 (configuration not stated) | 105 | . | 108 | 107 | 105 | 107
O=C(NC(Cc1ccccc1)C(=O)O)/C(=C/c1ccccc1)NC(=O)c1ccco1 (configuration not stated) | 66 | 110 | ? | ? | 22*[may fluoresce violet] | 220*[may fluoresce violet]
CN1Cc2sc(NC(=S)NC(=O)c3ccccc3)c(C#N)c2CC1(C)C | 155* | 105 | 161* | 110 | 106 | 157
Oc1ccc(CNc2ccc(F)cc2)c2cccnc12 | 84 | . | 102 | 107 | 106 | 109
CC1CCN(C(=O)Cn2cc(S(=O)(=O)CC(=O)N3CCOCC3)c3ccccc32)CC1 | 98 | . | 107 | 104 | 105 | 101
CCNS(=O)(=O)c1ccc(CCC(=O)N2CCN(Cc3ccccc3)CC2)cc1 | 95 | 109 | 105 | 97 | 101 | 102
CC(C)(C)NC(=O)C(OC(=O)c1cccs1)c1ccc(F)cc1 (configuration not stated) | 96 | -16* | 90 | 102 | 97 | 96
COC(=O)c1[nH]c2ccc(Cl)cc2c1NC(=O)CCN1CCN(C2CCCCC2)CC1 | 109 | 104 | 96 | 105 | 95 | 99
COc1ccccc1-c1nc(C(=O)NCC2CCCO2)cc2c1[nH]c1ccccc12 (configuration not stated) | 97 | 77* | 96 | 96 | 96 | 100
O=C(N/N=C/c1ccc(-c2ccc(Br)cc2)o1)c1ccc2c(c1)OCO2 | 162* | . | 84 | 90 | 92 | 91
N#Cc1c(N)n(-c2ccccc2N)c2nc3ccccc3nc12 | 112 | 112 | 95 | 109 | 96 | 103
Cc1nccn1CC(=O)c1ccc(O)c(O)c1 | 96 | 97 | 95 | 96 | 95 | 86
COc1cccc(C(=O)NCC(c2ccc3c(c2)OCO3)N2CCN(c3ccc(F)cc3)CC2)c1 (configuration not stated) | 95 | 101 | 74 | 91 | 90 | 88
Cc1cccc(NC(=O)COC(=O)CN2C(=O)c3ccccc3C2=O)c1 | . | 102 | . | . | . | .
CSc1ccc(CNC(=O)Cc2ccc(NC(=O)C3=C(C)OCCS3)cc2)cc1 | 98 | 54* | 111 | 109 | 101 | 98
Cc1nn(C)cc1C(C(=O)NC1CCCCC1)N(C(=O)Cc1cccs1)c1ccc(F)cc1 (configuration not stated) | 90 | -2.6* | 101 | 101 | 101 | 104
Cc1ccc2nc(-c3ccccn3)cc(C(=O)NCCc3ccc(F)cc3)c2c1 | 98 | 107 | 102 | 90 | 101 | 136
